# Measured values reported in the supplement of paper PMC8540655.
# Unmarked numbers belong to inactive results.
# System: Aedes aegypti larvae
# Test: larval motility relative to same well at 0 h (fraction); higher = more motile (less active compound), active = 0.4 or less
# Details: 10 µM
# Outline: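 Relative motility is the score of a well divided by its own score at the first recording. Movies were made with INVAPP at 0, 2 and 24 h, each having 200 frames at 100 ms intervals. Larvae of Aedes aegypti, from 18–24 h hatches in pond salt solution with yeast at 25 °C, sat at about 10 per well (100 µL) in 96-well plates with compounds at 10 µM and 1% v/v DMSO. Solvent and larvicide control wells were included on every plate, and values are medians of three independent larval batches.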
SMILES,larval motility (2 h),larval motility (24 h)
CCOc1noc2cc(OCCC3CCN(c4ccc(C)nn4)CC3)ccc12,0.793,1.06
COc1ccc(-n2cnc3cc(NCc4ccco4)ccc32)cc1,0.835,1.63
O=c1[nH]c(=O)n(Cc2cccc(Oc3ccccc3)c2)cc1Nc1ccccc1,0.698,0.791
C[C@@H](c1nc(-c2ccc(C#N)cc2)cs1)[C@](O)(Cn1cncn1)c1ccc(F)cc1F,0.723,0.498
O=C1NC(=O)C(Br)=C1Br,0.672,0.484
COc1c(NC(=O)[C@H]2CC[C@@H](COc3ccc([N+](=O)[O-])cc3)CC2)c(F)cc2c(=O)c(C(=O)O)cn(C3CC3)c12,1.02,0.873
C[C@H]1CC[C@@]2(O)C(C)(C)[C@@H]3CC[C@@]2(C)[C@H]1C3,0.756,0.757
CC(C)(C)NC(=O)N[C@H](C(=O)N1C[C@H]2[C@@H]([C@H]1C(=O)NC(CC1CCC1)C(=O)C(N)=O)C2(C)C)C(C)(C)C (stereo not given in full),0.758,0.813
CCOCc1nc2c(N)nc3ccccc3c2n1CC(C)(C)O,1.09,0.906
CC(C)Cn1c(=O)n(C)c(=O)c2c(-c3cncn3C)n(Cc3cccc4ccccc34)nc21,0.612,0.874
Nc1nc(F)nc2c1ncn2[C@H]1O[C@@H](CO)[C@H](O)[C@@H]1O,0.949,0.854
COc1cc2c(O)c3c(c(-c4ccc5c(c4)OCO5)c2cc1OC)C(=O)OC3,0.887,0.868
N#C/C(=C1/SC[C@H](c2ccc(Cl)cc2Cl)S1)n1ccnc1,0.983,1
CN(C)[C@@H]1C(=O)C(C(N)=O)=C(O)[C@@]2(O)C(=O)C3=C(O)c4c(O)c(NC(=O)CN5CCCC5)cc(F)c4C[C@H]3C[C@@H]12,0.841,1.78
COc1nc2ccc(Br)cc2cc1[C@@H](c1ccccc1)[C@@](O)(CCN(C)C)c1cccc2ccccc12,0.838,0.679
CN(C)CC(=O)Nc1ccc2[nH]c(=O)c3ccccc3c2c1,0.338 (active),0.463
COc1ccc2c(c1)cc(CNC(=O)c1cc3ccccc3o1)n2CC(=O)O,0.674,0.871
CN(C)c1[nH]c(=O)ncc1F,1.24,1.3
O=C(O)c1cc(-c2ccccc2)nc2ccccc12,0.53,0.971
CN(C/C=C/C#CC(C)(C)C)Cc1cccc2ccccc12,0.66,0.879
Nc1nc(NC2Cc3ccc(F)cc3C2)nc(N2CCCCC2)n1 (stereo not given),0.662,0.628
Fc1cccc(Cl)c1C1CC(c2ccc(Cl)cc2)Nc2nnnn21 (stereo not given),1.01,1.08
OCCC#Cc1nc(-c2ccc(F)cc2)c(-c2ccncc2)n1CCCc1ccccc1,0.457,0.301 (active)
CCc1c(OCC2CCC2)c2cc(F)ccc2[nH]c1=O,1.07,1.08
O=S(=O)(Nc1cccc2cccnc12)c1ccccc1,0.587,0.61
Clc1ccc(Cn2c(CN3CCCC3)nc3ccccc32)cc1,1.09,1.28
Cc1onc(-c2ccccc2)c1-c1ccc(S(N)(=O)=O)cc1,0.513,0.435
O=C(c1ccccc1)N1CCN(c2ccccc2NC(=O)C(Cl)(Cl)Cl)CC1,1.33,0.669

SMILES,larval motility (2 h),larval motility (24 h)
CC(C)(C)c1ccc(Oc2ccc(N)cc2)cc1,0.91,1.33
O=C(Nc1ccc(F)cc1)c1nn(-c2ccccc2)c(=O)cc1Cl,1.14,0.91
Fc1ccc2c(/C=C/c3nnn[nH]3)c[nH]c2c1,1.85,1.39
CSc1ccc2c(c1)C(N1CCN(C)CC1)Cc1ccccc1S2 (stereo not given),1.08,0.827
CCNC(=O)Nc1cn2c(-c3ncc(CC)cn3)cc(-c3cccnc3)cc2n1,0.892,0.894
Nc1ccc2oc(=O)ccc2c1I,0.518,0.509
C=CCN(C(=O)OCc1ccc([N+](=O)[O-])cc1)C1CCN(CC[C@](C)(CN(C)S(=O)(=O)c2ccccc2)c2ccccc2)CC1,0.847,0.852
Nc1nc(O)c(Br)c(-c2ccccc2)n1,0.633,0.648
CCCCSc1nc(N)c2[nH]c(=O)c(=O)n(Cc3ccccc3)c2n1,0.896,1.51
COc1ccc(SC(=O)N[C@H](CCC(=O)O)C(=O)O)cc1,0.861,0.93
O=C(/C(=C/c1ccc(Cl)cc1Cl)n1ccnc1)c1ccc(Cl)cc1,0.446,1.04
CCc1cc(O)c(Oc2cccnc2N)cc1F,1.72,1.42
COc1cccc(N2CCN(C3=Nc4c(F)cccc4[C@H](CC(=O)O)N3c3cc(C(F)(F)F)ccc3OC)CC2)c1,1.02,1.01
O=C(/C=C/n1cnc(-c2cc(C(F)(F)F)cc(C(F)(F)F)c2)n1)NNc1cnccn1,0.908,1
CCOC(=O)/C=C/[C@H](C[C@@H]1CCNC1=O)NC(=O)[C@H](CC)n1cccc(NC(=O)c2cc(C)on2)c1=O,1.27,0.871
O=C(/C=C\n1cnc(-c2cc(C(F)(F)F)cc(C(F)(F)F)c2)n1)NNc1ccccn1,1.12,1.17
COC(=O)Nc1nc2c(C)cccc2[nH]1,0.678,0.778
CCC[C@H](NC(=O)[C@@H]1[C@H]2CCC[C@H]2CN1C(=O)[C@@H](NC(=O)[C@@H](NC(=O)c1cnccn1)C1CCCCC1)C(C)(C)C)C(=O)C(=O)NC1CC1,0.881,0.577
Nc1nc(=O)c(Br)c(-c2cccc(Cl)c2)[nH]1,0.895,0.972
OCCCCn1cnc2c(O)nc(NCc3ccc(Cl)c(Cl)c3)nc21,0.982,0.79
CCCCCCC1c2ccc(O)cc2Oc2cc(O)ccc21,0.468,0.989
CC(C)Oc1ccc(-c2nc(-c3cccc4c3CC[C@@H]4NCCO)no2)cc1C#N,1.2,1.25
CC[C@H](CO)Nc1nc(NCc2ccccc2)c2ncn(C(C)C)c2n1,0.799,0.755
C/C(=N\NC(=O)C1CC1c1ccccc1)c1ccc(NC(=O)c2ccco2)cc1 (stereo not given),0.804,0.958
Cc1nc(-c2ccc(C3N(C)c4ccc(F)cc4C(=O)N3c3ccccc3)s2)cs1 (stereo not given),0.613,0.822
OB1OCc2c1ccc(Cl)c2F,0.987,1.19
CCC(C)(C)c1ccc(CC(C)CN2C[C@@H](C)O[C@@H](C)C2)cc1 (stereo not given in full),0.895,0.765
